# Data taken from ChEMBL document CHEMBL3988442, “University of Dundee, Small-Polar-MMV Screening Library” (2021).
# Target: Shiga toxin 2 (Escherichia coli O157:H7) (UniProt P09385+P09386)
# Experiment: E. coli 0.157:H7 Shiga Toxin SOP - stx2 screening assay
# Type: functional
# Set-up: scale not given: direction of the effect not stated beside the values
# Settings: 30 µM
row,SMILES,Percent Effect
1,Cc1ccoc1-c1nnc(CNCC2CCCN2c2cccnn2)o1 (stereo not given),5.85%
2,O=C(CO)N1CCc2onc(Cn3cccn3)c2C1,7.04%
3,CC(C)Cc1noc(CN2CCOCC2)n1,29.5%
4,Cc1cccc(C(=O)NC(CN2CCCC2=O)c2ccccc2)n1 (stereo not given),14%
5,Cc1nc(CN2CCC(N(C)Cc3noc(C4CC4)n3)C2)oc1C (stereo not given),-11%
6,COc1ccccc1CC(=O)N1CCCC(n2nc(C)cc2C)C1 (stereo not given),10.9%
7,CCc1cc(C(=O)N2CCC(Nc3ccc(C)nn3)CC2)sc1C,-27.9%
8,COCCNC(=O)CCc1c(C)nn(-c2nc(C)c(C)c(=O)[nH]2)c1C,-2.84%
9,O=C(c1n[nH]c2ccccc12)N1CCCC1c1noc(C2CC2)n1 (stereo not given),9.03%
10,Cc1csc(CN2CC[C@H]3C[C@H](c4nnc(C)[nH]4)O[C@@H]3C2)n1,0.515%
11,CCOc1ccccc1C(=O)N1CCCC1c1ncc2c(n1)CCNC2 (stereo not given),48.2%
12,CC(C)c1nc2n(n1)CC(NCc1nc(-c3cccnc3)no1)CC2 (stereo not given),-31.5%
13,C[C@]1(O)CCN(Cc2cncs2)C[C@@H]1Oc1cccc(F)c1,35.4%
14,CC1CCN(C(=O)c2cccc3ncccc23)CC1,5.74%
15,CSc1ccccc1C(C(=O)O)N1CCN(Cc2ccccn2)CC1 (stereo not given),17.4%
16,COCC(=O)N1CCCC2(CCN(c3ccsc3)C2=O)C1 (stereo not given),0.668%
17,CC(C)c1nn(C)c(N2CCOCC2)c1CNCC(=O)N(C)C,-14.4%
18,COc1ccccc1N1CCC(CNCc2cccc(C#N)c2)C1 (stereo not given),2%
19,COCCN1CCCN(C(=O)NC(C)Cn2ccnc2)CC1 (stereo not given),-14.7%
20,COc1ccc(COCC(O)CNC(=O)c2cnc(C)cn2)cc1 (stereo not given),-32.5%

row,SMILES,Percent Effect
1,N#Cc1ccc(N2CCCN(C(=O)CC3CCCO3)CC2)cc1 (stereo not given),11.8%
2,Cc1nc(C)n(C2CCCN(C(=O)c3ccccc3C)C2)n1 (stereo not given),18.2%
3,Cc1cccc(CNCc2c(C)nn(C)c2N2CCOCC2)n1,-0.864%
4,O=C(NCC1CC1)Nc1cnc2cc(Cl)ccc2c1O,-0.695%
5,Cc1nc2n(n1)CC(Nc1cc(C(F)(F)F)nc3ncnn13)CC2 (stereo not given),-1.67%
6,O=C(Cc1cccc(F)c1)NCCNCc1ccco1,3.74%
7,CC(C)c1nc(C2CCCN2CC(=O)Nc2ccc(Cl)cn2)no1 (stereo not given),9.53%
8,Cc1csc(N2CCCN(C(=O)c3c(C)oc(C)c3C)CC2)n1,-3.9%
9,Cn1nc2c(cc1=O)CN(Cc1coc(-c3cccs3)n1)CC2,-29.8%
10,CC(C)NC(=O)N1CCC2(CC(C(=O)NCc3cccnc3)=NO2)C1 (stereo not given),-11.6%
11,CSCC(=O)N1CCC2(CC1)c1ccccc1CC2O (stereo not given),-32.5%
12,Cc1c(C)n(Cc2ccncc2)c2nc3c(c(N)c12)CCCCC3,-41.4%
13,Nc1nccc(N2CCCC(CO)(CCOc3ccccc3)C2)n1 (stereo not given),-17.8%
14,CNC(=O)CSc1nc2c(cnn2Cc2ccc(F)cc2)c(=O)[nH]1,-8.43%
15,CO[C@H]1CCN(S(=O)(=O)c2cn(C)cn2)[C@H]1Cc1cnn(C)c1,5.54%
16,Cc1ccc(N2CCCN(C(=O)CC3CCCO3)CC2)nn1 (stereo not given),18.1%
17,N#Cc1ccccc1OCCN1CCCCC1Cn1cncn1 (stereo not given),5.17%
18,c1cnc(NCc2cncc3c2CCN(Cc2cccs2)C3)nc1,-9.08%
19,Cc1cc(C)cc(-c2ccc(CC3(C(=O)O)CCOCC3)cc2)c1,-4.63%
20,CNC(=O)c1cc(S(=O)(=O)C(C)C)cs1,-3.3%
